Screening data (PubChem BioAssay)
TbREL1 inh = TbREL1 inhibition, primary screen; TbREL1 RNA ligation, FRET fluorescence; inhibition, % at 9.66 µM; hit rate 0.49% among 89,000;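 active = inhibition above the mean inhibition across all screened compounds plus 3 SD, cut at about 11% in these data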
Target sequence (P86926 whole entry, looked up): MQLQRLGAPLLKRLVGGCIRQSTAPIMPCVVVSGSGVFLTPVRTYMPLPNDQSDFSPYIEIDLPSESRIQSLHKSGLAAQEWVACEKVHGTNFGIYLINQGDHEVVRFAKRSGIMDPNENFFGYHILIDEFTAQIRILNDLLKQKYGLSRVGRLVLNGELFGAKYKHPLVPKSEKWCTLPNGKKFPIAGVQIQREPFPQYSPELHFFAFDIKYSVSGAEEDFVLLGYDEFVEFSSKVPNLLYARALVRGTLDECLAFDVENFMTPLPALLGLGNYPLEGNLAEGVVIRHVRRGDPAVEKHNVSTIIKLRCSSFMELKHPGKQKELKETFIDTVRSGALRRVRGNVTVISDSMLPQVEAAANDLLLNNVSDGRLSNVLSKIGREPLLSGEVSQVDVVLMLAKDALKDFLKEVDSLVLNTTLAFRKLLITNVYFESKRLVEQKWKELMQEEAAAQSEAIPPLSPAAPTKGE
TbREL1 conf = TbREL1 inhibition, confirmation | shares compounds with TbREL1 inh | TbREL1 RNA ligation, FRET fluorescence | inhibition, % at 9.66 µM | hit rate 37% among 390 | AID 1117282;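 active = mean inhibition across replicates above a set limit taken from the earlier primary screen, cut at about 11% in these data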
A number is an active result; - = inactive. Only a selection was taken, and hits are over-represented in it overall.

SMILES | TbREL1 inh | others
COc1cc2c(cc1OC)C(c1ccc(-c3ccc(Cl)c(Cl)c3)o1)=NCC2 | 14 | TbREL1 conf=24
C[C@H]1[C@H](NC(=O)c2ccc(C(F)(F)F)cc2)CC[C@@]23CCCN2C(=O)CCC[C@@H]13 | -
O=C(Nc1ccc(F)c(Cl)c1)c1ccccc1 | -
Cc1ccc(S(=O)(=O)N2CCN=C2SCc2ccc(Cl)c(Cl)c2)cc1 | -
CN(C)CCCN(C(=O)c1ccc(S(=O)(=O)N2CCc3ccccc32)cc1)c1nc2ccc(F)cc2s1 | 12 | TbREL1 conf=-
O=C(CSc1nnc(-c2cccnc2)n1-c1ccc(Cl)cc1)c1ccc(F)cc1 | -
O=C(NC1CCCCC1)C1CCCN(S(=O)(=O)c2cccc3cccnc23)C1 (centres undefined) | 13 | TbREL1 conf=-
COc1ccc(C(=O)c2c(C(F)(F)F)oc3c2C(=O)c2ccccc2C3=O)cc1OC | -
COC(=O)C1=C(C)N(Cc2ccc(C(F)(F)F)cc2)C(=NCc2ccccc2C(F)(F)F)NC1c1ccc(Cl)cc1 (centres undefined) | 11 | TbREL1 conf=16
Cc1ccc(NC(=O)Cc2cccc(OC(F)F)c2)c(S(=O)(=O)N2CCOCC2)c1 | -
COc1cc(C=Nn2c(-c3cc(-c4ccccc4)n[nH]3)n[nH]c2=S)ccc1OC(C)=O | -
CCOc1ccccc1OCC(=O)Nc1ccc(Cl)cc1Cl | -
COc1ccccc1N1CCN(C(=O)c2ccc3c(c2)nc(C)n3-c2cc(OC)c(OC)c(OC)c2)CC1 | -
Nn1c(SCC(=O)Nc2nccs2)nnc1-c1cc(-c2ccc(F)cc2)n[nH]1 | -
COC(=O)C1=C(C)N(Cc2ccccc2)C(=S)NC1c1cccc(Br)c1 (centres undefined) | -
COc1cccc(Nc2cc(C)nc3ccccc23)c1 | -
CN(CCc1ccccn1)C(=O)c1ccc(Sc2ccccc2Cl)c([N+](=O)[O-])c1 | -
CCN=c1scc(C)n1/N=C/c1ccc(O)c(O)c1O | 13 | TbREL1 conf=24
COc1ccc(-n2c(SCC(=O)N3CCCC3)nnc2-c2ccncc2)cc1 | -
CC1(C)CC(=O)N(CC(=O)N2CCN(c3cccc(C(F)(F)F)c3)CC2)c2ccccc2S1(=O)=O | -
CCN=C1NC(c2ccccc2C(F)(F)F)C(C(=O)OC)=C(C)N1C (centres undefined) | -
CSCCCNc1nc(C)nc2c1nnn2Cc1ccccc1 | -
CC(=O)Nc1cc2c3ccccc3ccc2c2ccccc12 | 32 | TbREL1 conf=-
Cc1cc(NS(=O)(=O)c2ccc(NC(=O)CSc3nnc(-c4ccncc4)n3Cc3ccco3)cc2)nc(C)n1 | 35 | TbREL1 conf=-
O=C(CCCN1C(=O)/C(=C\c2ccccc2)SC1=S)Nc1ccc(O)cc1 | -
SMILES | TbREL1 inh | others
O=C(CSc1nnc(-c2ccccn2)n1-c1ccccc1)Nc1ccc(OCc2ccccc2)cc1 | -
O=c1[nH]c2ccc(NC(=S)Nc3ccc(F)cc3)cc2[nH]1 | -
COC(=O)CSc1nnc(-c2ccc(NS(=O)(=O)c3c(C(C)C)cc(C(C)C)cc3C(C)C)cc2)o1 | -
Clc1ccc(CN=C(Nc2ccccc2)NC2CCCCC2)cc1 | 12.6 | TbREL1 conf=15.4
COc1cc(C=Nn2c(-c3n[nH]c4c3CCC4)n[nH]c2=S)ccc1OCc1ccccc1 | -
CCN(Cc1ccccc1)S(=O)(=O)c1ccc(C(=O)N(CCCN(C)C)c2nc3c(F)cccc3s2)cc1 | 28 | TbREL1 conf=-
CCCOc1ccc(C(F)(F)F)cc1NC(=O)CN1C(=O)C(=O)N(CC)C1=O | -
O=C(NC1CCCC1)C1CCN(S(=O)(=O)c2cccc3cccnc23)CC1 | -
CC1(C)Oc2ccc(C(=O)NC3CCCC3)cc2NC1=O | -
Cn1c(N)c(C(=O)CSc2nnc(C3CC3)n2Cc2ccccc2)c(=O)[nH]c1=O | -
CCOc1ccc(-n2c(SCC(=O)NN=Cc3ccc(C(=O)O)cc3)nnc2-c2cccnc2)cc1 | -
CC(C)(C)c1ccc(-c2nnc3n2N=C(c2ccc(-c4ccccc4)cc2)CS3)cc1 | -
O=C(c1cc2ccccc2o1)N1CCN=C1SCc1cccc(F)c1 | -
COc1ccc(-n2c(SCC(=O)Nc3ccc(Oc4ccccc4)cc3)nnc2-c2ccc(C)cc2)cc1 | -
O=c1/c(=C/c2ccco2)sc2n1CN(c1ccccc1)CN=2 | -
C/C(CC(=O)Nc1ccccn1)=N\NC(=O)c1ccccc1O | 22.3 | TbREL1 conf=-
Fc1ccc(NC(=S)Nc2ccc3nccnc3c2)cc1 | 13 | TbREL1 conf=-
COc1ccccc1N1CCN(S(=O)(=O)c2ccc3c(c2)CCC(=O)N3)CC1 | -
CCC[C@H]1[C@@H](OC(=O)NCc2ccc(OC)cc2)CC[C@@]23CCCN2C(=O)CCC[C@@H]13 | -
O=C1CCC[C@H]2C[C@H](NCc3ccc(Cl)c(Cl)c3)CC[C@]23CCCN13 | -
